Compound activity as filed in PubChem.
proKLK7 act – activates the human kallikrein-7 zymogen; P49862; purified proKLK7, EDANS-DABCYL substrate fluorescence; 100% is mature enzyme control, 0% vehicle; activation, % at 7 µM; 370,000 tested, 0.9% active; AID 652039;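 active means activation above the mean of all tested compounds plus 3 SD, computed per campaign excluding outliers beyond control limits, cut at about 13% in these data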
GC-A act – GC-A (human) enzyme activation; HEK293 GC-A cells, cGMP TR-FRET, EC30 ANP; 0% at EC30 ANP, 100% saturating ANP; 370,000 tested, 0.14% active; P16066; AID 1671463; activation, % at 10 µM; in the data active means activation above about 40%
ADAM10 inh – inhibits human ADAM10 | O14672 | recombinant ADAM10, EDANS/DABCYL FRET peptide cleavage, 3 h | inhibition, % at 7 µM | 370,000 tested, 0.62% active;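 active means inhibition above a per-campaign cutoff equal to the mean of compounds falling between control-based bounds plus 3 SD, cut at about 20% in these data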
Target sequence (O14672 214-748 limits assumed): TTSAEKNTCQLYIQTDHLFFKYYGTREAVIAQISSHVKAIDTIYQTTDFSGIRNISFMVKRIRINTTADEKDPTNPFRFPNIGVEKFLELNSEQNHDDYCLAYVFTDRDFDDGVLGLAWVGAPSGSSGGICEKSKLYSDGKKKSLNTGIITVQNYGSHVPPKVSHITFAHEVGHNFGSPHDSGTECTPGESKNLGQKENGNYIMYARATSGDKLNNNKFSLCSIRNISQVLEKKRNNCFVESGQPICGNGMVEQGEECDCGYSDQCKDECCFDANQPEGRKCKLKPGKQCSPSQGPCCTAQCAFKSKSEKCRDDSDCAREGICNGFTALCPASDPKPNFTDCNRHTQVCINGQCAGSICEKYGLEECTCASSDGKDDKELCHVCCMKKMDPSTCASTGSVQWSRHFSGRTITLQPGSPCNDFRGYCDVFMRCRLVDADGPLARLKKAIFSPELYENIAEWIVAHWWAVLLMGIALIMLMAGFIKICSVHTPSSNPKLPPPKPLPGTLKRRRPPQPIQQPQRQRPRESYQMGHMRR
GC-B act – GC-B (human) receptor activation | 370,000 tested, 0.11% active | activation, % at 10 µM | P20594 | HEK293-GC-B cells, CNP EC30, cGMP TR-FRET; 0% at EC30 CNP, 100% saturating CNP | AID 1920062;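 active means activation at 10 µM reaching about 35% in either raw or pattern-adjusted values, limit read from the data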
ADAM17 inh – inhibitors of human ADAM17. inhibition, % at 6.95 µM. 370,000 tested, 0.83% active. recombinant ADAM17, EDANS/DABCYL FRET peptide cleavage. AID 720648. P78536;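 active means inhibition above the mean of compounds lying between control limits plus 3 SD, set per campaign, cut at about 8.5% in these data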
KLK7 act conf – proKLK7 activation, confirmation; shares compounds with proKLK7 act; purified proKLK7, EDANS-DABCYL substrate fluorescence; scaled: vehicle 0, mature enzyme 100; activation, % at 7 µM; 3,200 tested, 68% active; AID 686949;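 active means activation, as change over the incubation, above the mean of all tested compounds plus 3 SD, cut at about 13% in these data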
EDANS-DABCYL int – fluorescence interference counter-screen for KLK7 activators | shares compounds with proKLK7 act | 3,200 tested, 80% active | AID 686952 | activation, % at 7 µM | EDANS-DABCYL substrate fluorescence interference, no enzyme, 4 h; solvent 0%, active enzyme control 100%;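 active means activation above the all-compound mean plus 3 SD, ignoring values outside control-based bounds, cut at about 4.8% in these data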;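 further: value is the 4 h activation minus the activation read at time zero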
EDANS interf – EDANS fluorescence interference in dose response, no enzyme; shares compounds with proKLK7 act; EDANS-DABCYL peptide fluorescence interference; EC50, µM; 250 tested, 20% active;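 active means compounds that raise the fluorescence signal in this interference counterscreen, with EC50 at or below 10 µM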;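 further: intact quenched peptide substrate alone read at 355 nm excitation and 520 nm emission; signal is fluorescence gain from T0 to T4 after four hours at room temperature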
Large screens that a line does not name were inactive (follow-up assays come after a bar, where shown). A selection: hits, their analogues and other compounds. The true share with any hit is near 2.2%.

Cc1ccc(NC(=O)CSC(C)C(=O)OCc2cc(=O)oc3cc(O)ccc23)cc1 (configuration not stated)	proKLK7 act 241.2 | KLK7 act conf 314.3 | EDANS-DABCYL int 275.5
C[C@H](O)[C@@H]1C(=O)N2CCc3c([nH]c4ccccc34)[C@@H]2C[C@@H]1N(C)S(=O)(=O)c1ccccc1	proKLK7 act 59.1 | KLK7 act conf 43.1 | EDANS-DABCYL int 36.6 | EDANS interf 7.47
Cc1nc(NC(=O)COC(=O)CCc2nc3ccccc3s2)c(Cl)cc1Cl	none
Cc1cc(NCCCN(C)C)n2c(nc3ccccc32)c1C#N	proKLK7 act 72 | KLK7 act conf 72 | EDANS-DABCYL int 69
CCn1c(=O)n(CC(=O)N2CCCC2)c(=O)c2ccccc21	none
NC(=O)c1ccc(-c2ncc(-c3ccccc3)o2)cc1	proKLK7 act 69.2 | KLK7 act conf 58.6 | EDANS-DABCYL int 62.0
O=c1cc(CN2CCN(Cc3ccccc3)CC2)c2ccc(O)c(O)c2o1	none
COc1ccc2oc(=O)c(/C(N)=N/NC(=O)c3ccncc3)cc2c1	proKLK7 act 14.9 | KLK7 act conf 121.5 | EDANS-DABCYL int 134.7
O=C(O)c1ccccc1NS(=O)(=O)c1ccc2c3c(cccc13)C(=O)N2	none
Cc1ccc2nc3c(cc(C(=O)NCCc4ccccc4)c(=N)n3CCCN3CCOCC3)c(=O)n2c1	proKLK7 act 17 | KLK7 act conf inactive | EDANS-DABCYL int inactive
CCOC(=O)/C(=C(/C)N)C1CC(=O)NC1=O (configuration not stated)	proKLK7 act 33 | KLK7 act conf 37 | EDANS-DABCYL int 37
Cc1cc(-c2ccccc2)n2ncnc2n1	none
COc1ccc(S[C@]2(C(=O)N3CCOCC3)CC(=O)N(c3ccsc3)[C@@H]2c2ccc(OC)cc2)cc1	none
COc1ccc2c(c1)N[C@@](CCN1C(=O)c3ccccc3C1=O)(c1[nH]c3ccccc3c1CCN1C(=O)c3ccccc3C1=O)C2=O	none (no result: proKLK7 act)
CCOCCCn1c(=NC(C)=O)c(C#N)cc2c(=O)n3ccccc3nc21	proKLK7 act 22.6 | KLK7 act conf inactive | EDANS-DABCYL int 16.7
COc1ccc(CNS(=O)(=O)CC2NCCc3ccccc32)cc1 (configuration not stated)	none
CC(C)CNC(=O)OCc1cn(Cc2cc(F)cc(F)c2)nn1	none
CCOC(=O)Nc1ccc2c(c1)N(C(=O)CCN(C)C)c1ccccc1CC2	none
Nc1ccc2nc(-c3cccc(-c4nc5ccc(N)cc5[nH]4)c3)[nH]c2c1	none
Cc1ccc(C)c(OCCC(=O)Nc2cc(S(=O)(=O)N3CCCCC3)ccc2C)c1	none
c1ccc(-c2ccc(C3=Nn4c(nnc4-c4ccccn4)SC3)cc2)cc1	none
CSc1ccc(-c2cc(=O)c3ccccc3o2)cc1	proKLK7 act 66 | KLK7 act conf 68 | EDANS-DABCYL int 76
CN(c1ccccc1C(=O)O)S(=O)(=O)c1ccc2c3c(cccc13)C(=O)N2	none
C/C(=C/c1nc(N)n(Cc2ccccc2)c1Cc1ccccc1)Cn1[nH]c(=O)n(-c2ccccc2)c1=O	none
CCCCN(CC)CCCNC(=O)c1cc2c(=O)n(CC)c3ccccc3c2s1	none
CNc1cncc(-c2ccc(OCCCN(C)C)nc2)n1	proKLK7 act 51.4 | KLK7 act conf 59.4 | EDANS-DABCYL int 71.5
COc1ccccc1NS(=O)(=O)c1cccc(C(=O)N/N=C/c2ccc(NC(C)=O)cc2)c1	proKLK7 act 235 | KLK7 act conf inactive | EDANS-DABCYL int inactive
CNc1cncc(-c2cnn(CC(C)C)c2)n1	proKLK7 act 33.2 | KLK7 act conf 71.9 | EDANS-DABCYL int 64.2
NC1=[N+](Cc2ccccc2)C[C@H]2C(=C3CCCC[C@H]3n3c(=O)n(-c4ccccc4)c(=O)n32)N1	none
O=C(Nc1ccc(Cl)cc1)c1cccs1	none
Cc1cccn2c(=O)c3cc(C(=O)NCCN4CCOCC4)c(=N)n(CCc4ccccc4)c3nc12	proKLK7 act 35 | KLK7 act conf inactive | EDANS-DABCYL int inactive
CN(C)CCCNS(=O)(=O)c1ccc(N2CCC(c3ccc(Cl)cc3)=N2)cc1	proKLK7 act 24 | KLK7 act conf 66 | EDANS-DABCYL int 62
CCOc1ccccc1NC(=O)CSc1ncnc2c1oc1ccccc12	none
C[C@]12c3[nH]c4cc(-c5ccco5)ccc4c3CCN1C(=O)[C@@H](CC(=O)NCc1ccco1)C[C@@H]2C(=O)N1CCOCC1	proKLK7 act 75 | KLK7 act conf 81 | EDANS-DABCYL int 75
CCOC(=O)c1cc2c(=O)n3ccccc3nc2n(CCCOC)c1=NC(=O)C(C)(C)C	proKLK7 act 22.0 | KLK7 act conf 15.5 | EDANS-DABCYL int 14.9
O=C1N[C@@H](c2ccccc2)COC(=O)[C@@H](Cc2ccc(F)cc2)CC/C=C/C[C@H]1CC(=O)N(CCO)Cc1ccccc1	none
CCN1CCN(Cc2c(O)ccc3c2O/C(=C\c2ccc(C)cc2)C3=O)CC1	proKLK7 act 44.0 | KLK7 act conf 18.2 | EDANS-DABCYL int 7.1 | EDANS interf inactive
CCC(=O)Oc1ccc2c(C)cc(=O)oc2c1C	proKLK7 act 422 | KLK7 act conf 697 | EDANS-DABCYL int 675
O=S(=O)(O)c1ccc(N2N=C(c3ccccc3)CC2c2ccccc2)cc1 (configuration not stated)	proKLK7 act 56.0 | KLK7 act conf 71.7 | EDANS-DABCYL int 65.5
Nc1ccc(-c2nc3ccc(N)cc3[nH]2)cc1	proKLK7 act 86.7 | KLK7 act conf 69.4 | EDANS-DABCYL int 75.3
Cc1ccc2nc(NCC(=O)O)nc(-c3ccccc3)c2c1	proKLK7 act 14.2 | KLK7 act conf 28.5 | EDANS-DABCYL int 15.5 | EDANS interf inactive
CC(=O)c1ccc(OCCCC(=O)Nc2ccc(C)c(S(=O)(=O)N3CCCCC3)c2)cc1	none
CC(C)C(=O)NC(=S)/C=C1/N(C)c2ccccc2C1(C)C	none
O=C1c2ccccc2NC(c2cccc(O)c2)N1Cc1ccco1 (configuration not stated)	proKLK7 act 27.3 | KLK7 act conf 29.4 | EDANS-DABCYL int 28.5
